From PubChem BioAssay (NCI)
“And” between values parts separate entries of the source, which are not always exact repeats. Equal values may be shown once. About 83,000 compounds went through this panel and 20% of them were active in at least one assay; those are over-represented in the sample as a whole.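 Testing used 96-well plates and a 48-hour single-concentration exposure. Example: -40 means 40% of the starting cells died.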 Some compounds were tested as several samples or in several runs, with calls that do not always agree. The source made the active and inactive calls. How the source made its calls: active means growth percent below 10; inactive means the rest.

Assays:
Assay in all cases: NCI-60 one-dose screen, 48 h (100 = growth as untreated, 0 = no growth, -100 = all killed)
Details in all cases: 10 µM unless noted
SK-MEL-2 melanoma = tested on: SK-MEL-2 melanoma
EKVX NSCLC = tested on: EKVX NSCLC
SN12C renal = tested on: SN12C renal
UO-31 renal = tested on: UO-31 renal
TK-10 renal = tested on: TK-10 renal
ACHN renal = tested on: ACHN renal
A498 renal = tested on: A498 renal
MOLT-4 leukemia = tested on: MOLT-4 leukemia
SR leukemia = tested on: SR leukemia
RPMI-8226 leukemia = tested on: RPMI-8226 leukemia
OVCAR-8 ovarian = tested on: OVCAR-8 ovarian
OVCAR-5 ovarian = tested on: OVCAR-5 ovarian
OVCAR-4 ovarian = tested on: OVCAR-4 ovarian
SK-OV-3 ovarian = tested on: SK-OV-3 ovarian
IGROV1 ovarian = tested on: IGROV1 ovarian
OVCAR-3 ovarian = tested on: OVCAR-3 ovarian
NCI/ADR-RES ovarian = tested on: NCI/ADR-RES ovarian
CCRF-CEM leukemia = tested on: CCRF-CEM leukemia
HS 578T breast = tested on: HS 578T breast
CAKI-1 renal = tested on: CAKI-1 renal

| Compound | growth (SK-MEL-2 melanoma) | growth (EKVX NSCLC) | growth (SN12C renal) | growth (UO-31 renal) | growth (TK-10 renal) | growth (ACHN renal) | growth (A498 renal) | growth (MOLT-4 leukemia) | growth (SR leukemia) | growth (RPMI-8226 leukemia) | growth (OVCAR-8 ovarian) | growth (OVCAR-5 ovarian) | growth (OVCAR-4 ovarian) | growth (SK-OV-3 ovarian) | growth (IGROV1 ovarian) | growth (OVCAR-3 ovarian) | growth (NCI/ADR-RES ovarian) | growth (CCRF-CEM leukemia) | growth (HS 578T breast) | growth (CAKI-1 renal) |
| --- | --- | --- | --- | --- | --- | --- | --- | --- | --- | --- | --- | --- | --- | --- | --- | --- | --- | --- | --- | --- |
| O=C(Oc1cccc(OC(=O)c2ccccc2)c1)c1ccccc1 | 93.2% (inactive) | 102% (inactive) and 104% (inactive) | 97.8% (inactive) and 99.4% (inactive) | 50.4% (inactive) and 90.9% (inactive) | 133% (inactive) and 85.7% (inactive) | 103% (inactive) and 99.7% (inactive) | 99.2% (inactive) and 91.2% (inactive) | 85% (inactive) and 91.3% (inactive) | 94.4% (inactive) | 69.9% (inactive) and 104% (inactive) | 110% (inactive) | 92.7% (inactive) and 102% (inactive) | 97.3% (inactive) and 92.1% (inactive) | 126% (inactive) and 97.4% (inactive) | 109% (inactive) | 76.3% (inactive) and 101% (inactive) | 95.5% (inactive) and 97.7% (inactive) |  |  |  |
| Nc1ccccc1Nc1ccccc1 | 133% (inactive) and 78.1% (inactive) | 96.4% (inactive) | 70% (inactive) and 72.6% (inactive) | 45.3% (inactive) and 49.6% (inactive) | 111% (inactive) and 88.4% (inactive) | 85.5% (inactive) and 75.2% (inactive) | 105% (inactive) | 53.5% (inactive) and 88.3% (inactive) | 68.2% (inactive) and 72.1% (inactive) | 42.3% (inactive) and 29.1% (inactive) | 95.7% (inactive) and 92.3% (inactive) | 129% (inactive) and 115% (inactive) | 93.7% (inactive) and 88.9% (inactive) | 114% (inactive) and 106% (inactive) | 100% (inactive) and 109% (inactive) | 79.8% (inactive) and 57% (inactive) | 88% (inactive) and 84.7% (inactive) | 31.8% (inactive) and 25.3% (inactive) | 89.1% (inactive) and 102% (inactive) |  |
| COC(=O)[C@H]1CCCN1C(=O)C1CCCN1C(=O)[C@@H](Cc1ccccc1)NC(=S)Nc1cc(C(F)(F)F)cc(C(F)(F)F)c1 (stereo partly specified) | 109% (inactive) and 103% (inactive) |  | 96.1% (inactive) and 84% (inactive) | 94.6% (inactive) and 59.1% (inactive) | 114% (inactive) and 90% (inactive) | 98.4% (inactive) and 85.6% (inactive) | 96.6% (inactive) and 81.4% (inactive) | 91.3% (inactive) and 42.9% (inactive) | 95.2% (inactive) and 67.5% (inactive) | 109% (inactive) and 66.2% (inactive) | 100% (inactive) and 87% (inactive) | 98.9% (inactive) and 90.4% (inactive) | 104% (inactive) and 80.7% (inactive) | 128% (inactive) and 109% (inactive) | 123% (inactive) and 69.8% (inactive) | 111% (inactive) and 77.1% (inactive) | 109% (inactive) and 93.9% (inactive) | 106% (inactive) and 72.2% (inactive) | 105% (inactive) and 98.2% (inactive) | 89.2% (inactive) |
| C=C1C(=O)O[C@H]2[C@H]1CC/C(COC(=O)NC1CCC(O)CC1)=C\CC[C@@]1(C)O[C@@H]21 (stereo partly specified) | 91.2% (inactive) and 86.1% (inactive) | 72.8% (inactive) and 67.5% (inactive) |  | 78.9% (inactive) and 70.1% (inactive) | 75.2% (inactive) and 71.5% (inactive) | 54.3% (inactive) and 45% (inactive) | 105% (inactive) and 101% (inactive) | 69.5% (inactive) and 63.2% (inactive) | 27.3% (inactive) and 23.4% (inactive) | 61.4% (inactive) and 54.9% (inactive) | 77.1% (inactive) and 79.6% (inactive) | 83.9% (inactive) and 83.6% (inactive) | 77.8% (inactive) and 76% (inactive) | 103% (inactive) and 104% (inactive) | 97.4% (inactive) and 78.2% (inactive) | 44.5% (inactive) and 46.5% (inactive) | 99.8% (inactive) and 100% (inactive) | 16.1% (inactive) and 12.7% (inactive) |  | 70.3% (inactive) and 64% (inactive) |
| O=C1c2c(O)cc(O)cc2OC(c2ccc(O)c(O)c2)C1O (stereo unspecified) | 105% (inactive) | 119% (inactive) | 104% (inactive) |  | 104% (inactive) | 105% (inactive) | 107% (inactive) | 107% (inactive) | 101% (inactive) | 99.5% (inactive) | 99.1% (inactive) | 104% (inactive) | 113% (inactive) | 109% (inactive) | 126% (inactive) | 123% (inactive) |  | 97.7% (inactive) | 109% (inactive) |  |
| CCN(CC)CCNc1ccc(C)c2sc3ccccc3c(=O)c12 (tested in a mixture with another compound) | 59.2% (inactive) and 86.4% (inactive) | 68.6% (inactive) and 86.6% (inactive) | 35.1% (inactive) and 36.4% (inactive) | -4.88% (active) and 2.67% (active) | 23.1% (inactive) and 50% (inactive) | 16.7% (inactive) and 10.4% (inactive) | 102% (inactive) and 75.7% (inactive) | 8.98% (active) and 26.9% (inactive) |  | 10.1% (inactive) and -9.01% (active) | 23.7% (inactive) and 32.3% (inactive) | 48.8% (inactive) and 51.6% (inactive) | 40.7% (inactive) and 53.3% (inactive) |  | -29.6% (active) and 3.62% (active) | 58.9% (inactive) and 62.8% (inactive) | 43.1% (inactive) and 43% (inactive) |  | 122% (inactive) and 81.6% (inactive) | 22.4% (inactive) and 29.9% (inactive) |
| COc1cc2c(Nc3ccc(Cl)c(Cl)c3F)ncnc2cc1OCC1C[C@@H]2CN(C)C[C@@H]2C1 (stereo partly specified) | 74.2% (inactive) | -83% (active) and 41.9% (inactive) | -76.7% (active) and 18.4% (inactive) | -84.8% (active) and -66.7% (active) | -94.8% (active) and -18.4% (active) | -97.8% (active) and 8.5% (active) | -95.7% (active) and -81.6% (active) | -53% (active) |  | -48.5% (active) and 6.02% (active) | -88.4% (active) and 27.4% (inactive) | -89.8% (active) and 37.6% (inactive) | -42.7% (active) and 29.5% (inactive) |  | -70.1% (active) and -9.02% (active) | -53.9% (active) and 25.6% (inactive) | -56.5% (active) and 29.6% (inactive) | -44.9% (active) and -0.854% (active) | -16.9% (active) |  |
| CNC(=O)c1cccc(-c2ccc3c(N4CCOC[C@@H]4C)nc(N4CCOC[C@@H]4C)nc3n2)c1 | -8.99% (active) | -5% (active) and 2.98% (active) | 12.5% (inactive) and 5.62% (active) | -3.68% (active) and -24.2% (active) | -11.3% (active) and -31.2% (active) | 0.741% (active) and -1.46% (active) | -35.6% (active) and -37.8% (active) | 16.8% (inactive) and 8.62% (active) | 9.14% (active) and 1.3% (active) | 3.4% (active) and 4.33% (active) | -4.37% (active) and -7.81% (active) | 8.26% (active) and -3.61% (active) | -17.7% (active) and -18.2% (active) |  | -16.6% (active) and -36.1% (active) | 4.95% (active) and 11.5% (inactive) | 1.66% (active) and -15.6% (active) | 28% (inactive) and 20.3% (inactive) | -31.1% (active) |  |
| Cc1n[nH]c(=O)n(/N=C\c2c[nH]c3ccccc23)c1=O | 104% (inactive) | 109% (inactive) | 99.8% (inactive) | 60.6% (inactive) | 100% (inactive) | 98.5% (inactive) | 103% (inactive) | 91.6% (inactive) | 108% (inactive) | 105% (inactive) | 102% (inactive) | 106% (inactive) | 96.9% (inactive) | 97.2% (inactive) | 102% (inactive) | 107% (inactive) | 106% (inactive) | 95.9% (inactive) | 108% (inactive) |  |
